KCNH2 WT inh: qHTS for Inhibitors of KCHN2 3.1: Wildtype qHTS; Voltage-gated inwardly rectifying potassium channel KCNH2 (Homo sapiens), Q12809; U2OS, BacMam KCNH2, thallium flux FluxOr; active compounds read low; activity change, % at 1.84 µM; actives 0.37% (n = 340,000); AID 720551, 2013;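 active = maximum activity change below -70%; inconclusive = maximum activity change between -70% and -50%; inactive = maximum activity change above -50%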
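U2OS cells transduced with wild-type KCNH2 virus are loaded with FluxOr dye for 45 min, and thallium flux is measured in kinetic reads before and after stimulation buffer. Rate constants are normalized to DMSO controls.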
KCNH2 3.1 block: qHTS for Inhibitors of KCHN2 3.1: Mutant qHTS; actives 0.95% (n = 340,000); activity change, % (tested at about 1.8 µM); U2OS KCNH2 3.1, thallium flux FluxOr; active compounds read low;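 active = maximum activity change below -70%; inconclusive = maximum activity change from -70% to -50%; inactive = maximum activity change above -50%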;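 note: thallium influx rate constant from kinetic fluorescence after stimulation buffer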
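Thallium flux via FluxOr fluorescence (Red40 quencher, 45 min loading) in U2OS cells virally expressing the KCNH2 3.1 isoform (1.77 x 10^8 /mL virus, overnight at 37 C). Rate constants from 2-min kinetic reads post-stimulation, normalised to positive and negative controls.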
TRPV1 agonist: HTS Assay for Compounds that Act as Agonists of the Vanilloid Receptor 1. Transient receptor potential cation channel subfamily V member 1 (Homo sapiens), Q8NER1. TRPV1-expressing cells, Fluo-8 calcium influx, agonist mode. activation, % at 8.33 µM. actives 0.19% (n = 320,000). AID 540275, 2011; in the data active = activation above about 80%; inconclusive = between about 30% and that limit
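Cells expressing TRPV1 were dye-loaded with Fluo-8 and read kinetically: 10 s baseline, 3 min after compound (agonist portion), then 2 min after EC20 capsaicin (allosteric enhancer portion). Calcium-bound dye fluorescence at 480/520 nm.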
TRPV1 PAM: HTS Assay for Compounds that Act as Potentiators of the Vanilloid Receptor 1. Transient receptor potential cation channel subfamily V member 1 (Homo sapiens), Q8NER1. TRPV1-expressing cells, Fluo-8 calcium influx, capsaicin EC20 potentiation. potentiation, % at 8.33 µM. actives 0.02% (n = 320,000). AID 540277, 2011; in the data active = potentiation above about 80%; inconclusive = between about 30% and that limit
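TRPV1-expressing cells were cultured overnight at 35.5C and loaded with Fluo-8 calcium dye for 40 to 90 min at room temperature. After a 10 s baseline, compound was added and calcium influx was read kinetically for 3 min (ex 480/em 520 nm).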
Each line names hits and unclear results; the compound was inactive in the other large screens. In the library only some 1.3% were active in any assay of this set; here they are far more common.

CCOc1ccc(CN(C)C(C)C(=O)Nc2ccc([N+](=O)[O-])cc2Cl)cc1OC (stereo unspecified)	KCNH2 3.1 block inconclusive
Cn1c(N)c(C(=O)COC(=O)/C=C/c2ccc(Cl)c(Cl)c2)c(=O)n(C)c1=O	none (no result: TRPV1 agonist, TRPV1 PAM)
NS(=O)(=O)c1ccc(CNC(=O)CCCSc2ccccc2)cc1	TRPV1 agonist 84
CCCSc1nnc(Cc2cc(=O)[nH]c(=O)[nH]2)n1-c1cc(C)ccc1C	KCNH2 WT inh -89
Cc1nc2ccccc2c(=O)n1NC(=O)C1CC1C (stereo unspecified)	none
CC(=O)c1ccccc1OCC(O)CN1CCN(C(c2ccccc2)c2ccccc2)CC1 (stereo unspecified)	KCNH2 WT inh -74.3, KCNH2 3.1 block -84.8, TRPV1 PAM inconclusive
O=C(NNC(=S)NCc1ccccc1)c1cccnc1	none
O=c1[nH]c2ccccc2n1C1CCCCC1	KCNH2 WT inh -84.1
CCOc1ccc(CN2CCN(CCCc3ccccc3)CC2CCO)cc1 (stereo unspecified)	KCNH2 WT inh -81.5
COc1ccc(Cl)cc1NC(=O)CSc1nc(=O)[nH]c2c1CCC2	none (no result: KCNH2 WT inh, KCNH2 3.1 block)
O=C(Nc1cccc(NC(=O)c2ccc(-c3ccc(Br)cc3)o2)c1)c1ccccc1	KCNH2 3.1 block -94
CCCN(CC(=O)Nc1ccccc1C)C(=O)c1ccc(COc2ccccc2)cc1	none
O=C(Nc1ccc(NC(=O)c2cc3ccccc3o2)cc1)c1ccco1	KCNH2 3.1 block -75
C=CCN(C(=O)CNC(=O)c1ccco1)C(C(=O)NC1CCCCC1)c1cccnc1 (stereo unspecified)	none
O=S(=O)(Cc1ccc(Cl)cc1)NCc1cccnc1	KCNH2 3.1 block -78
Cc1ccc(N2C(=O)CC(n3nc(C)cc3C)C2=O)cc1 (stereo unspecified)	KCNH2 3.1 block -211
Fc1cnc(N/N=C/c2ccc(-c3ccc(Br)cc3)o2)nc1N1CCOCC1	TRPV1 agonist inconclusive
O=C(COC(=O)c1cccc(S(=O)(=O)NCc2ccccc2)c1)c1ccccc1	KCNH2 3.1 block -84
CCOC(=O)C1(CCOc2ccccc2)CCN(Cc2cccc(-n3cccn3)c2)CC1	KCNH2 3.1 block -98 (no result: KCNH2 WT inh)
COc1ccc(Nc2nc(N)nc(CN3CCN(c4ccc(F)cc4)CC3)n2)cc1	KCNH2 3.1 block -77
COc1cc(F)cc(-c2ccc3c(c2)c(C#Cc2ccsc2)c(-c2cc(OC)cc(OC)c2)n3C)c1	none (no result: TRPV1 agonist, TRPV1 PAM)
CN(C1CCCC1)C1CCN(C(=S)Nc2cc(F)cc(F)c2)CC1	none
CCOc1ccc(OCCCCN2CCCC2)cc1	none
Cc1nc2c(c(C)nn2-c2ccccc2)c(C)c1CCC(=O)NCCCOC(C)C	none
CC(CNC(=O)CCCn1ncn2c(cc3occc32)c1=O)c1ccccc1 (stereo unspecified)	none
Cc1cc(C)c2c(n1)nn1c(C)c(CCC(=O)NCc3ccco3)c(C)nc21	none
Cc1ccc(NC(=O)C2CCN(S(=O)(=O)c3ccc(C(C)(C)C)cc3)CC2)cc1S(=O)(=O)N1CCOCC1	none (no result: TRPV1 agonist, TRPV1 PAM)
COc1cccc(C(=O)NC2CC3CCCC(C2)N3Cc2ccc(C)cc2)c1 (stereo unspecified)	KCNH2 3.1 block -71
CC(=O)Nc1ccc(SCC(=O)c2cc(C)n(-c3ccccc3F)c2C)cc1	none
Cc1ccccc1NC(=O)Cc1nnc(SCC(=O)NC2=NCCS2)n1C	none
N#CCC(=O)N/N=C/c1c(-c2ccccc2)n(-c2ccccc2)c2ccccc12	none
COc1ccc2c(c1)CCc1c(C(=O)N3CCOCC3)noc1-2	TRPV1 agonist 81
O=S(=O)(c1ccccc1)N1CCCc2ccccc21	TRPV1 PAM inconclusive (no result: KCNH2 WT inh, KCNH2 3.1 block)
Cc1ccc2c(c1)N(C(=O)CCC(=O)NCCCN1CCC(Cc3ccccc3)CC1)CCO2	KCNH2 3.1 block -116
CN1CCN(CCCOc2ccc(-c3ccccc3)cc2)CC1	KCNH2 3.1 block -90
O=S(=O)(c1ccc(Cl)cc1)N1CCC(O)(CN2CCN(Cc3ccccc3)CC2)CC1	KCNH2 3.1 block -73
Cc1ccc(CN2C(=O)C(CC(C)C)Nc3ncnc(N4CCN(c5ccccn5)CC4)c32)cc1 (stereo unspecified)	TRPV1 agonist 81
COc1c(OC(C)=O)ccc(/C=C/c2ccc3cccc(OC)c3n2)c1[N+](=O)[O-]	none
COC(=O)c1cn(NC(=O)c2ccc3c(c2)OCO3)c(=O)c2ccccc12	TRPV1 agonist 80
CCCCN(C(=O)Cc1ccc2c(c1)OCCO2)c1c(N)n(CC(C)C)c(=O)[nH]c1=O	none
Cc1cc(N2CCCC(C(=O)Nc3ccc4c(c3)CCC4)C2)n2ncnc2n1 (stereo unspecified)	TRPV1 agonist 93
COc1ccccc1N(CC(=O)NCCSCc1ccco1)S(=O)(=O)c1ccccc1	none
Cc1cc(N2CCCC(C(=O)Nc3cccc(Cl)c3)C2)n2ncnc2n1 (stereo unspecified)	TRPV1 agonist inconclusive
CCN(CC(=O)NC(=O)NCc1ccccc1)Cc1ccccc1	TRPV1 agonist inconclusive
O=C(N/N=C/c1cccs1)c1n[nH]c2c1CCCC2	TRPV1 agonist inconclusive
O=C(NC1CCCc2ccccc21)c1cncc(Br)c1 (stereo unspecified)	KCNH2 3.1 block -71
O=C(N/N=C\c1ccc(F)cc1)c1ccc(F)cc1	TRPV1 agonist 82
CC(Oc1ccccc1F)C(=O)NNC(=O)c1cccc(S(=O)(=O)N2CCN(C)CC2)c1 (stereo unspecified)	none
CCOC(=O)C1(CCc2ccccc2)CCN(Cc2ccc(C(=O)OC)cc2)CC1	KCNH2 WT inh -108, KCNH2 3.1 block -114
CS(=O)(=O)c1ccc2nc(NC3(C(F)(F)F)N=C4SCCN4C3=O)sc2c1 (stereo unspecified)	KCNH2 WT inh -85
CN(Cc1ccccc1)C(=O)c1ncn(Cc2ccccc2)c1C(=O)N(C)Cc1ccccc1	KCNH2 3.1 block -71.6
CC(C)Oc1ccc(C(=O)NN2C(=O)NC3(CCCCC3)C2=O)cc1	none
CCC(C)c1ccc(NC(=O)Nc2cnccn2)cc1 (stereo unspecified)	KCNH2 WT inh -281
O=C(NCc1ccccc1)[C@@H]1C[C@H]1[C@@H](NP(=O)(c1ccccc1)c1ccccc1)c1ccccc1	TRPV1 agonist 91
O=C(Nc1ccc(-c2nc3ncccc3o2)cc1)c1ccc(Br)o1	none
C=CCNC(=O)C(=O)Nc1ccc2c(c1)N(S(=O)(=O)c1cccs1)CCC2	none
Fc1ccc(OCCCCCN2CCCC2)cc1	KCNH2 3.1 block -98
